Hits are enriched below; roughly 2.9% of the tested compounds scored in any of these assays.
PLCb3 inh: PLC-beta3 (human) inhibition, primary screen | inhibition, % at 12.2 µM | Q01970 | AID 720704 | 370,000 compounds, 0.18% hits | Purified PLC-beta3, fluorogenic substrate, fluorescence; in the data active means inhibition above about 11%;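 further: 0% = median of compound wells on plate and 100% = full blocker control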
ADAM17 inh: inhibits human ADAM17; recombinant ADAM17, EDANS/DABCYL FRET peptide cleavage; inhibition, % at 6.95 µM; 370,000 compounds, 0.83% hits; AID 720648;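 active means inhibition above the mean of compounds lying between control limits plus 3 SD, set per campaign, cut at about 8.5% in these data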;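 further: 0% = DMSO-only wells as the low control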
ADAM10 inh: inhibits human ADAM10 | inhibition, % at 7 µM | 370,000 compounds, 0.62% hits | recombinant ADAM10, EDANS/DABCYL FRET peptide cleavage, 3 h | AID 720582 | O14672;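 active means inhibition above a per-campaign cutoff equal to the mean of compounds falling between control-based bounds plus 3 SD, cut at about 20% in these data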;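 further: 0% = DMSO wells while the 100% control is not disclosed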
KLK7 zymogen act: activators of human kallikrein-7 zymogen. purified proKLK7, EDANS-DABCYL substrate fluorescence; 100% is mature enzyme control, 0% vehicle. 370,000 compounds, 0.9% hits. AID 652039. P49862. activation, % at 7 µM;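 active means activation above the mean of all tested compounds plus 3 SD, computed per campaign excluding outliers beyond control limits, cut at about 13% in these data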
PLC-gamma1 inh: blocks human PLC-gamma1 enzyme activity; 370,000 compounds, 0.84% hits; inhibition, % at 12.2 µM; AID 720700; purified PLC-gamma1, fluorogenic substrate, fluorescence; P19174; in the data active means inhibition above about 9.5%
ADAM10 counter: counter-screen for ADAM17 exosite inhibitors: inhibitors of human ADAM10; shares compounds with ADAM17 inh; recombinant ADAM10, EDANS/DABCYL FRET peptide cleavage, 3 h; inhibition, % at 6.95 µM; 2,900 compounds, 47% hits; AID 743256;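 active means mean inhibition over the triplicate runs exceeds the activity threshold set in the earlier primary screen, cut at about 20% in these data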;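 further: 0% = DMSO wells and 100% = marimastat wells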
ADAM17 confirm: confirmation of inhibitors of human ADAM17; inhibition, % at 6.95 µM; 2,900 compounds, 65% hits; shares compounds with ADAM17 inh; recombinant ADAM17, EDANS/DABCYL QFRET peptide cleavage;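 active means mean inhibition across replicates above the hit cutoff set in the primary screen, cut at about 8.5% in these data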;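 further: 0% = DMSO wells and 100% = marimastat wells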
Starred values were filed as active, the others as inactive; . = not tested or not shown.

SMILES	PLCb3 inh	ADAM17 inh	ADAM10 inh	KLK7 zymogen act	PLC-gamma1 inh	ADAM10 counter	ADAM17 confirm
O=C(CSc1nnc(-c2ccc(S(=O)(=O)N3CCCC3)cc2)o1)NCC1CCCO1 (stereo not drawn)	-1	-5	-4	0	-1	.	.
COc1cc(C(c2c(C)[nH][nH]c2=O)c2c(C)[nH][nH]c2=O)ccc1OCc1ccc([N+](=O)[O-])cc1	7	10*	16	-1	9	16	13*
O=C(c1cc(-c2ccc(F)cc2)nc2ccccc12)N1CCC1	-42	-16	-55	0	-30	.	.
Nc1nc(Nc2cccc(C(F)(F)F)c2)nc(C(F)(F)F)n1	5	15*	17	1	8	23*	16*
COc1ccc(F)cc1-c1cc(C(=O)NCc2cc(C(F)(F)F)cc(C(F)(F)F)c2)[nH]n1	5	12*	6	1	8	-1	3
Cc1c(C(=O)NCCN2CCOCC2)oc2ccc(Br)cc12	-6	-5	-6	0	1	.	.
OC(c1ccccc1)(c1ccccc1)C1CCN(CCCNc2ccc(C(F)(F)F)cc2)CC1	7	9.4*	17	1	6	20	11*
O=C(CN1C(=O)NC(Cc2c[nH]c3ccccc23)C1=O)Nc1ccc(Br)cc1F (stereo not drawn)	-2	2	9	0	1	.	.
CCCSc1ccc([C@@H]2[C@H]3C(=O)N(CC)C(=O)[C@H]3[C@]3(C(=O)OC)CCCN23)cc1	-3	13*	10	0	-1	3	3
CCOc1ccc(S(=O)(=O)Nc2ccc(C(=O)N3CCCC3)cc2)cc1C(N)=O	-5	-4	8	-1	3	.	.
CCCN(C(=O)c1cn(CCC)c2ccccc12)c1ccc(Oc2cccnc2)cc1	-2	10*	11	0	1	16	9.1*
Cc1cccc(C(=O)O/N=C(\N)c2ccc(Cl)cc2)c1	0	1	-4	0	2	.	.
COc1ccc(NC(=O)c2cc3ccc(O)cc3o/c2=N\O)cc1	-27	-10	-16	-2	-15	.	.
Cc1ccc2ccccc2c1C(O)c1ncc(-c2cccc(C(F)(F)F)c2)[nH]1 (stereo not drawn)	-2	12*	12	0	-3	26*	15*
OCCCn1c(C2CCCN2c2nc(-c3ccc(F)cc3)cs2)nc2cc(Cl)c(Cl)cc21 (stereo not drawn)	7	9.5*	12	-1	5	19	11*
CCOC(=O)N1CCN(C(=O)C[C@H]2C[C@@]3(C(=O)OC)C(=C[C@H](C(C)(C)C)O[C@@H]3C)N(CCC3=CCCCC3)C2=O)CC1	2	10*	11	1	6	10	7
CCc1noc(C)c1C(=O)OC(C)C(=O)Nc1ccc2c(c1)OCO2 (stereo not drawn)	-5	8.8*	-12	-1	8	15	13*
C[C@H](c1ccccc1)N1C[C@@H](COCc2ccccc2)Oc2cc(N3CC[C@@H](O)C3)ccc2S1(=O)=O	-3	5	0	0	0	.	.
Cc1ccc(S(=O)(=O)NCCC(c2ccc(F)cc2)c2ccco2)cc1 (stereo not drawn)	1	9.7*	15	0	-2	21*	12*
OCCCn1c(C2CCCN2c2nc(-c3ccc(Cl)cc3)cs2)nc2cc(C(F)(F)F)ccc21 (stereo not drawn)	0	3	0	0	2	.	.
CCOC(=O)[C@@]12CCC3=C1N(CCC3)C(=O)[C@H](CC(=O)NCc1cccc(C(F)(F)F)c1)C2	-1	-7	-11	0	-2	.	.
COc1cccc(-c2ncn(CCc3ccccc3OC)c2CC(C)C)c1	3	6	18	1	2	.	.
c1ccc(Cc2cnc(N3CCN(Cc4csc5ccccc45)CC3)nc2)cc1	0	-1	-2	0	2	.	.
CC(C)C1OC(CCc2ccccc2)Cc2[nH][nH]c(=O)c21 (stereo not drawn)	1	2	3	0	0	.	.
Cn1cc(C(=O)c2ccc(Cl)cc2Cl)cc1C(=O)N/N=C(\N)COc1ccc(Cl)cc1	-8	11*	16	-1	3	22*	16*

High-throughput results deposited in PubChem by The Scripps Research Institute Molecular Screening Center.
